Experimental data as given in PubChem BioAssay AID1159580 (chemical genetic matrix, 2015).
Where “and” joins values, the source holds several entries; their conditions need not be identical. Equal values may be shown once. In all, about 5,500 compounds went through this assay and about 2,000 (36%) were called active. About 18% were inconclusive and are not listed. Rule as the data show it: active = normalized growth mostly below about 0.91 (no sharp cut-off); inconclusive = no clear call, values can overlap the other calls; inactive = mostly above about 0.92. Some of the results follow.

Assay: chemical genetic growth profiling, strain panel (AID 1159580);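 also: tested at 20 µM; growth read once vehicle control cultures reached saturation at 30 °C; 1 = growth at the plate median or of vehicle wells; lower values mean less growth of the strain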
Conditions: S. cerevisiae deletion strains, growth OD

Measured: normalized growth

CC1(C)C2CC[C@]3(C)C(C(=O)C=C4[C@@H]5C[C@@](C)(C(=O)O)CC[C@]5(C)CC[C@]43C)[C@@]2(C)CC[C@@H]1OC(=O)CCC(=O)O (stereo partly drawn)
inactive: locus YAL021C, strain ccr4, stronger effect = lower value 0.968 | locus YAL026C, strain drs2, stronger effect = lower value 0.981 | locus YAL030W, strain snc1, stronger effect = lower value 1 | locus YBL061C, strain skt5, stronger effect = lower value 0.99 | locus YBR009C, strain hhf1, stronger effect = lower value 1 | locus YBR021W, strain FUR4, stronger effect = lower value 0.981 | locus YBR023C, strain chs3, stronger effect = lower value 0.983 | locus YBR171W, strain sec66, stronger effect = lower value 0.975 | locus YBR229C, strain ROT2, stronger effect = lower value 1 | locus YBR231C, strain swc5, stronger effect = lower value 0.996 | locus YBR279W, strain paf1, stronger effect = lower value 0.976 | locus YCL011C, strain gbp2, stronger effect = lower value 0.963 | locus YCL016C, strain dcc1, stronger effect = lower value 0.979 | locus YCL029C, strain bik1, stronger effect = lower value 0.973 | locus YCL069W, strain vba3, stronger effect = lower value 1.02 | locus YCR088W, strain abp1, stronger effect = lower value 0.985 | locus YDL005C, strain med2, stronger effect = lower value 0.994 | locus YDL035C, strain GPR1, stronger effect = lower value 0.968 | locus YDL040C, strain nat1, stronger effect = lower value 0.988 | locus YDL074C, strain BRE1, stronger effect = lower value 1.02 | locus YDL101C, strain DUN1, stronger effect = lower value 1 | locus YDL134C, strain PPH21, stronger effect = lower value 0.966 | locus YDL185W, strain tfp1, stronger effect = lower value 0.958 | locus YDL192W, strain arf1, stronger effect = lower value 0.989 | locus YDR001C, strain nth1, stronger effect = lower value 0.983 | locus YDR069C, strain doa4, stronger effect = lower value 0.938 | locus YDR101C, strain arx1, stronger effect = lower value 0.994 | locus YDR137W, strain rgp1, stronger effect = lower value 0.911 | locus YDR159W, strain sac3, stronger effect = lower value 0.909 | locus YDR162C, strain NBP2, stronger effect = lower value 0.954 | locus YDR195W, strain ref2 1 | locus YDR297W, strain sur2, stronger effect = lower value 0.995 | locus YDR318W, strain mcm21, stronger effect = lower value 0.972 | locus YDR334W, strain swr1, stronger effect = lower value 0.991 | locus YDR335W, strain msn5, stronger effect = lower value 0.979 | locus YDR388W, stronger effect = lower value 1 | locus YDR392W, strain spt3, stronger effect = lower value 0.873 | locus YDR502C, strain sam2, stronger effect = lower value 0.99 | locus YEL003W, strain gim4, stronger effect = lower value 0.992 | locus YEL037C, strain rad23, stronger effect = lower value 0.986 | locus YEL061C, strain CIN8 (second series), stronger effect = lower value 0.988 | locus YEL061C, strain CIN8, stronger effect = lower value 0.999 | locus YER015W, strain faa2, stronger effect = lower value 0.989 | locus YER016W, strain bim1, stronger effect = lower value 0.975 | locus YER110C, stronger effect = lower value 0.982 | locus YER111C, strain swi4, stronger effect = lower value 0.968 | locus YER155C, strain BEM2 (second series), stronger effect = lower value 1.02 | locus YER155C, strain BEM2, stronger effect = lower value 1 | locus YER167W, strain BCK2, stronger effect = lower value 0.99 | locus YFR010W, strain ubp6, stronger effect = lower value 1.01 | locus YGL078C, strain dbp3, stronger effect = lower value 0.98 | locus YGL086W, strain mad1, stronger effect = lower value 0.999 | locus YGL167C, strain pmr1, stronger effect = lower value 0.987 | locus YGL173C, strain kem1, stronger effect = lower value 0.999 | locus YGL227W, strain vid30, stronger effect = lower value 0.982 | locus YGL240W, strain doc1, stronger effect = lower value 0.992 | locus YGL248W, strain PDE1, stronger effect = lower value 1.02 | locus YGL253W, strain hxk2, stronger effect = lower value 0.963 | locus YGR078C, strain PAC10, stronger effect = lower value 1.03 | locus YGR135W, strain pre9, stronger effect = lower value 0.96 | locus YGR229C, strain SMI1, stronger effect = lower value 0.999 | locus YGR252W, strain gcn5, stronger effect = lower value 1.04 | locus YHR013C, strain ard1, stronger effect = lower value 0.995 | locus YHR027C, strain rpn1, stronger effect = lower value 1 | locus YHR030C, strain SLT2, stronger effect = lower value 0.984 and 1.06 | locus YHR079C, strain IRE1 (second series), stronger effect = lower value 0.979 | locus YHR079C, strain IRE1, stronger effect = lower value 1.08 | locus YHR094C, strain hxt1, stronger effect = lower value 0.987 | locus YHR129C, strain ARP1, stronger effect = lower value 0.991 | locus YHR142W, strain chs7, stronger effect = lower value 0.955 | locus YHR200W, strain rpn10, stronger effect = lower value 0.958 | locus YIL066C, strain RNR3, stronger effect = lower value 0.983 | locus YIL073C, strain SPO22, stronger effect = lower value 0.91 | locus YIL125W, strain kgd1, stronger effect = lower value 1 | locus YIR030C, strain dcg1, stronger effect = lower value 0.98 | locus YJL092W, strain hpr5, stronger effect = lower value 1 | locus YJL095W, strain BCK1 (second series), stronger effect = lower value 1 | locus YJL095W, strain BCK1, stronger effect = lower value 1.03 | locus YJL115W, strain asf1, stronger effect = lower value 0.983 | locus YJL129C, strain trk1, stronger effect = lower value 0.936 | locus YJL134W, strain LCB3, stronger effect = lower value 0.99 | locus YJL154C, strain vps35, stronger effect = lower value 0.987 | locus YJL164C, strain tpk1, stronger effect = lower value 0.982 | locus YJL166W, strain qcr8, stronger effect = lower value 0.999 | locus YJL168C, strain set2, stronger effect = lower value 0.997 | locus YJL187C, strain SWE1 (second series), stronger effect = lower value 1.02 | locus YJR043C, strain POL32, stronger effect = lower value 1.01 | locus YJR066W, strain TOR1, stronger effect = lower value 1.01
